Measurements reported in the supplement of paper PMC10681739.

Tests used:
[1] = target: T1, ETS1 (UniProt P14921); experiment: ETS1 binding intensity (PBM fluorescence), ETS1 alone (arbitrary fluorescence units); higher = stronger binding; settings: ETS1 concentration 1 nM; RUNX1 concentration 0 nM
T1 sequence: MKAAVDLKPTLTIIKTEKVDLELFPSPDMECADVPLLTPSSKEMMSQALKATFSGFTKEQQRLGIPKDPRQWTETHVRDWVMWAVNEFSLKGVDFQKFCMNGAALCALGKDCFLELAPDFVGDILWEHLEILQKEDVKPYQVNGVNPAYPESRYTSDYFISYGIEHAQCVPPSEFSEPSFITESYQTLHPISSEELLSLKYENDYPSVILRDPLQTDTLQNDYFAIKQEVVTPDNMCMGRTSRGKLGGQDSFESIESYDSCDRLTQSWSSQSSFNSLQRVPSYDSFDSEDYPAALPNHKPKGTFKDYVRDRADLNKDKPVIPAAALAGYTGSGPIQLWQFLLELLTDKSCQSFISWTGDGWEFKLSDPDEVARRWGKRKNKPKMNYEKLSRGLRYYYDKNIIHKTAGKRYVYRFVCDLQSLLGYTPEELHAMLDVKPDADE

[2] = target: RUNX1 (UniProt Q01196); experiment: RUNX1 binding intensity (PBM fluorescence), RUNX1 alone (arbitrary fluorescence units); higher = stronger binding; settings: RUNX1 concentration 2 nM; ETS1 concentration 0 nM
Description: (§1)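 Cooperative gcPBM on 36-bp genomic probes with neighbouring ETS1 and RUNX1 sites. Recombinant human RUNX1 (2 nM) was incubated alone or with ETS1 (25 nM) and detected with anti-RUNX1 antibody plus Alexa488 secondary. Values are medians over 4 replicate spots; the RUNX1+ETS1 data were normalised to the RUNX1-only data. The probes sit in constant array flanks that are not printed.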

[3] = target: T1, ETS1; experiment: ETS1 binding intensity (PBM fluorescence) in presence of RUNX1, normalised to ETS1-only experiment (arbitrary fluorescence units); higher = stronger binding; settings: ETS1 concentration 1 nM; RUNX1 concentration 25 nM
[4] = target: RUNX1 (UniProt Q01196); experiment: RUNX1 binding intensity (PBM fluorescence) in presence of ETS1, normalised to RUNX1-only experiment (arbitrary fluorescence units); higher = stronger binding; settings: RUNX1 concentration 2 nM; ETS1 concentration 25 nM
Description: as §1
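Throughout, for RUNX1 binding intensity (PBM fluorescence) in presence of ETS1, normalised to RUNX1-only experiment: Full-length recombinant human ETS1 or RUNX1 bound to double-stranded 36-bp genomic probes on microarrays, detected by protein-specific primary antibody and Alexa488 secondary, spot fluorescence as median of four replicate spots.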
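Throughout, for RUNX1 binding intensity (PBM fluorescence), RUNX1 alone: Full-length recombinant human RUNX1 bound to double-stranded 36-bp genomic probes on a high-density microarray, scored as Alexa488 fluorescence per spot via anti-RUNX1 antibody, median of four replicate spots.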

Chain of RUNX1 (Q01196 whole entry): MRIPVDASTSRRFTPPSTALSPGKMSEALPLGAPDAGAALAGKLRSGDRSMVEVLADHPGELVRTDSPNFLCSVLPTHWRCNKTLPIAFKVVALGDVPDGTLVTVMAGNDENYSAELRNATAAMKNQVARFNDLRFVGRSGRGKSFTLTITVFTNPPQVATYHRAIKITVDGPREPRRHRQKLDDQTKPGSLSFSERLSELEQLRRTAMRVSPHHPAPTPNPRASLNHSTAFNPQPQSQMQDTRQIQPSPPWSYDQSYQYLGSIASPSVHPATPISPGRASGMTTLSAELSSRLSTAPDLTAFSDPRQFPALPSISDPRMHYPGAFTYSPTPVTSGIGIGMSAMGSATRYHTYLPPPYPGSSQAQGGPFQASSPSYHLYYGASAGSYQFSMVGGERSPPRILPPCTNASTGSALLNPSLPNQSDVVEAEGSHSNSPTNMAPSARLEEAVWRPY

Sequence: GTGGGTTTAGGATATGGGTGTGGTTTCTAATTGTCT
- ETS1 binding intensity [1]: 428
- RUNX1 binding intensity [2]: 885
- ETS1 binding intensity [3]: 653
- RUNX1 binding intensity [4]: 1020

Sequence: CCCGCTGTCACTTCCTGCTTCCCTCCCGCACACGTG
- ETS1 binding intensity [1]: 2700
- RUNX1 binding intensity [2]: 1920
- ETS1 binding intensity [3]: 2310
- RUNX1 binding intensity [4]: 3690

Sequence: GCCCGCGGCTCCGGAAGCGGCTGCGGCCCCGACCGG
- ETS1 binding intensity [1]: 3000
- RUNX1 binding intensity [2]: 678
- ETS1 binding intensity [3]: 3860
- RUNX1 binding intensity [4]: 1040

Sequence: GCGCCAGTCACCGTTTCCTGTGGTTTGCTGCCCGCC
- ETS1 binding intensity [1]: 1790
- RUNX1 binding intensity [2]: 1050
- ETS1 binding intensity [3]: 3010
- RUNX1 binding intensity [4]: 2810

Sequence: GGCTGCGACTTCCGGACTGCTCCTGGCCGCAGGGGG
- ETS1 binding intensity [1]: 2070
- RUNX1 binding intensity [2]: 813
- ETS1 binding intensity [3]: 2500
- RUNX1 binding intensity [4]: 1370

Sequence: GATCCCCCTCCTCCATCCTGTGGCTTCGGGTTGCCG
- ETS1 binding intensity [1]: 482
- RUNX1 binding intensity [2]: 819
- ETS1 binding intensity [3]: 420
- RUNX1 binding intensity [4]: 1150

Sequence: ACTCGGGAATGTCCGGTCGTGGTAAGCAGGGTGGCA
- ETS1 binding intensity [1]: 516
- RUNX1 binding intensity [2]: 803
- ETS1 binding intensity [3]: 529
- RUNX1 binding intensity [4]: 1680

Sequence: TGTATAACATCCTCATGTTCTGTGGGTGAGTTGAGC
- ETS1 binding intensity [1]: 481
- RUNX1 binding intensity [2]: 824
- ETS1 binding intensity [3]: 356
- RUNX1 binding intensity [4]: 871

Sequence: AATGCAGCATTTCCTCTCCAGTTCACCACAGGCCCC
- ETS1 binding intensity [1]: 590
- RUNX1 binding intensity [2]: 1490
- ETS1 binding intensity [3]: 634
- RUNX1 binding intensity [4]: 2420

Sequence: GCCCAATTCCCGAATCCGGTCTGCGGCGCGCTCGGG
- ETS1 binding intensity [1]: 583
- RUNX1 binding intensity [2]: 768
- ETS1 binding intensity [3]: 507
- RUNX1 binding intensity [4]: 1170

Sequence: TAAGAGATTTCCTGTAAAGGTAACCACCAGCAAAGA
- ETS1 binding intensity [1]: 522
- RUNX1 binding intensity [2]: 721
- ETS1 binding intensity [3]: 714
- RUNX1 binding intensity [4]: 1230

Sequence: AAATCACGTACCCGGAAACCACATGCACAGAAGTGG
- ETS1 binding intensity [1]: 2010
- RUNX1 binding intensity [2]: 980
- ETS1 binding intensity [3]: 2930
- RUNX1 binding intensity [4]: 1550

Sequence: ATGAACCACTTCCTGTGTGTTCCCACAGAGGTCAGG
- ETS1 binding intensity [1]: 2670
- RUNX1 binding intensity [2]: 742
- ETS1 binding intensity [3]: 4320
- RUNX1 binding intensity [4]: 7110

Sequence: AACTAGAGCGTCATTTCCTGTGGGTACAAGTCCAGT
- ETS1 binding intensity [1]: 1640
- RUNX1 binding intensity [2]: 842
- ETS1 binding intensity [3]: 2400
- RUNX1 binding intensity [4]: 1370

Sequence: TGAGTCACAGAGACAGGATGTGGTGCAGGGGGTATT
- ETS1 binding intensity [1]: 7580
- RUNX1 binding intensity [2]: 718
- ETS1 binding intensity [3]: 13500
- RUNX1 binding intensity [4]: 1030

Sequence: CCAGTACCCCACTTCCTGACCAAACCACAAAGGTCA
- ETS1 binding intensity [1]: 635
- RUNX1 binding intensity [2]: 2980
- ETS1 binding intensity [3]: 2450
- RUNX1 binding intensity [4]: 8080

Sequence: TGGGGTGGTGACATGGGATGTGGTTTTGGGGTTGCA
- ETS1 binding intensity [1]: 510
- RUNX1 binding intensity [2]: 974
- ETS1 binding intensity [3]: 3860
- RUNX1 binding intensity [4]: 1070

Sequence: TTCAATCACAGGAAACAGACGTCACCCACAGACCTA
- ETS1 binding intensity [1]: 1090
- RUNX1 binding intensity [2]: 794
- ETS1 binding intensity [3]: 2200
- RUNX1 binding intensity [4]: 983

Sequence: TTACAGGGGCCGGAAGTGGCCTGCGGGCGGAGAAGT
- ETS1 binding intensity [1]: 21200
- RUNX1 binding intensity [2]: 753
- ETS1 binding intensity [3]: 30900
- RUNX1 binding intensity [4]: 2020

Sequence: CCTCCCACCTTGGCAGGAAGCGGTTTATCAGATTAA
- ETS1 binding intensity [1]: 4250
- RUNX1 binding intensity [2]: 810
- ETS1 binding intensity [3]: 7770
- RUNX1 binding intensity [4]: 2280

Sequence: AACAAACAGTAGGCAGGAAGTGGTTAAACCGAAAGG
- ETS1 binding intensity [1]: 8580
- RUNX1 binding intensity [2]: 897
- ETS1 binding intensity [3]: 28900
- RUNX1 binding intensity [4]: 3590

Sequence: CCAAGCACTTCCTGCTGTTAGCTTTGTGGGCTGAGT
- ETS1 binding intensity [1]: 826
- RUNX1 binding intensity [2]: 860
- ETS1 binding intensity [3]: 1020
- RUNX1 binding intensity [4]: 1600

Sequence: TTAAGGAGCTTCCGGGGCCGCGGGTAGAGGCGGGTG
- ETS1 binding intensity [1]: 629
- RUNX1 binding intensity [2]: 676
- ETS1 binding intensity [3]: 741
- RUNX1 binding intensity [4]: 1420

Sequence: CGACTTCCGTCCCTGGGTGGGATCGAACCACCAACC
- ETS1 binding intensity [1]: 532
- RUNX1 binding intensity [2]: 1100
- ETS1 binding intensity [3]: 540
- RUNX1 binding intensity [4]: 2780

Sequence: TCTGGAGAAGCAGGATGTGGTTTGCAAGAGGCTTGC
- ETS1 binding intensity [1]: 4750
- RUNX1 binding intensity [2]: 774
- ETS1 binding intensity [3]: 16700
- RUNX1 binding intensity [4]: 4750

Sequence: TTTCTGACACTCTCAGGATGTGGGTTTTCGCACTGT
- ETS1 binding intensity [1]: 1230
- RUNX1 binding intensity [2]: 797
- ETS1 binding intensity [3]: 6000
- RUNX1 binding intensity [4]: 1350

Sequence: TGCTTCCCGTCCGTGTCGCGGCCCTGCGGTTGGCGG
- ETS1 binding intensity [1]: 324
- RUNX1 binding intensity [2]: 1080
- ETS1 binding intensity [3]: 813
- RUNX1 binding intensity [4]: 3310

Sequence: ACAGGAAATGACTTAGGGAAAGTCCCAACCGCAATC
- ETS1 binding intensity [1]: 2800
- RUNX1 binding intensity [2]: 1230
- ETS1 binding intensity [3]: 15700
- RUNX1 binding intensity [4]: 1530

Sequence: ACCTGTGTTCTGGCAGGATGTGGTTGACCTCAGCAG
- ETS1 binding intensity [1]: 4140
- RUNX1 binding intensity [2]: 755
- ETS1 binding intensity [3]: 18700
- RUNX1 binding intensity [4]: 2700

Sequence: GCCTGTGGAGTTGCAGGATGTGGTTGGCGAAAAGAA
- ETS1 binding intensity [1]: 2130
- RUNX1 binding intensity [2]: 905
- ETS1 binding intensity [3]: 7880
- RUNX1 binding intensity [4]: 1360

Sequence: TGGCATTCTCCTTCCTGTCTCCTAACCACAGCCCAC
- ETS1 binding intensity [1]: 741
- RUNX1 binding intensity [2]: 2110
- ETS1 binding intensity [3]: 2050
- RUNX1 binding intensity [4]: 4690

Sequence: GGGGAAGAGGGGAGGATGTCTGAGGTTTTAATTGTA
- ETS1 binding intensity [1]: 523
- RUNX1 binding intensity [2]: 861
- ETS1 binding intensity [3]: 689
- RUNX1 binding intensity [4]: 793

Sequence: CAGAGAAACAGGAAGAACAGTGGTTTCAACTGAAAT
- ETS1 binding intensity [1]: 1310
- RUNX1 binding intensity [2]: 783
- ETS1 binding intensity [3]: 1310
- RUNX1 binding intensity [4]: 939

Sequence: GAGCAGTGGTGGGAAATGTGGGGTTGGGGGTAAAGG
- ETS1 binding intensity [1]: 493
- RUNX1 binding intensity [2]: 874
- ETS1 binding intensity [3]: 390
- RUNX1 binding intensity [4]: 843

Sequence: GAGAGGAGGATGTTGTCAGATACCCACAAATGAGAA
- ETS1 binding intensity [1]: 566
- RUNX1 binding intensity [2]: 812
- ETS1 binding intensity [3]: 621
- RUNX1 binding intensity [4]: 889

Sequence: CCTCTGTTCTTCACAGGAAGCCACAGGCCTCCCCTG
- ETS1 binding intensity [1]: 2840
- RUNX1 binding intensity [2]: 958
- ETS1 binding intensity [3]: 3160
- RUNX1 binding intensity [4]: 1050

Sequence: GATACAGTGCTCAGGAAACCACATGAAACCAGAGTA
- ETS1 binding intensity [1]: 451
- RUNX1 binding intensity [2]: 924
- ETS1 binding intensity [3]: 948
- RUNX1 binding intensity [4]: 972
